Values joined by “and” are separate entries in the source; they are usually repeats but may differ in a detail not shown here. Equal entries are not always repeated. A number with no mark means an inactive call. Results filed as inconclusive are left out. Entries that show only a call come without a potency. Active and inactive are the calls of the source. Unless noted, calls follow the shape of the dose curve; as a rule, active = well fitted curve in the direction sought with a large enough effect; inconclusive = small, poorly fitted or top-dose-only effect, or another doubt; inactive = no such curve, though single readings can be large; an effect the other way counts as inactive or inconclusive. Where a SMILES comes first, the peptide text is derived from it.
Key:
[1] = Cell Viability - N2a (AID 540); conditions: N2a mouse neuroblastoma cell viability; activity change, negative = cytotoxicity: at 92.2 µM (top of the series);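 also: cells exposed to compound for 40 h at 37 °C; nearly all actives have a fitted effect of over 45% in size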; also: potency is read from the fitted curve at half-maximal effect
Method in brief: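 Cytotoxicity was scored as loss of cellular ATP in N2a cells, a mouse neuroblastoma line. Compounds are applied in a qHTS concentration series for 40 hr at 37 °C.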

[2] = Cell Viability - NIH 3T3 (AID 541); conditions: NIH 3T3 cell viability, qHTS; activity change, negative = cytotoxicity: at 92.2 µM (top of the series); also: nearly all actives have a fitted effect of over 25% in size; also: potency is read from the fitted curve at half-maximal effect
Method in brief: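 Cells seeded at 1000/well, rested 5 hr at 37 °C, then dosed and incubated 40 hr at 37 °C. CellTiter-Glo added, 20 min room temperature, luminescence read. AC50 by Hill fit.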

[3] = Cell Viability - HUV-EC-C (AID 542); also: nearly all actives have a fitted effect of over 35% in size; also: potency is read from the fitted curve at half-maximal effect
Method in brief: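 Cells were seeded at 1000 per well and incubated 5 hr at 37 °C before compound addition. After 40 hr at 37 °C, CellTiter-Glo reagent was added for 20 min and luminescence read. AC50 values came from Hill-equation modelling.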

[4] = Cell Viability - H-4-II-E (AID 543); also: nearly all actives have a fitted effect of over 35% in size; also: potency is read from the fitted curve at half-maximal effect
Method in brief: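 Cells seeded at 1500 per well and rested 5 hr; compounds added; 40 hr incubation at 37 °C; CellTiter-Glo added, 20 min at room temperature; luminescence read. Hill-equation fits gave AC50.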

[5] = Cell Viability - SH-SY5Y (AID 544); conditions: SH-SY5Y neuroblastoma cell viability; viability change, negative = cytotoxic: at 92.2 µM (top of the series); also: nearly all actives have a fitted effect of over 55% in size; also: potency is read from the fitted curve at half-maximal effect
Method in brief: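 Cells were plated at 1500 per well and allowed 5 hr at 37 °C. Compounds were added across a concentration range and incubated 40 hr at 37 °C. CellTiter-Glo was added for 20 min at room temperature before luminescence reading.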

[6] = Cell Viability - Renal Proximal Tubule (AID 545); conditions: renal proximal tubule cells viability; activity change, negative = cytotoxicity: at 91.7 µM (top of the series) unless noted; also: nearly all actives have a fitted effect of over 40% in size; also: potency is read from the fitted curve at half-maximal effect
Method in brief: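 In this qHTS format, normal rat kidney-derived proximal tubule cells in complete culture medium receive compound titrations, then sit 40 hours at 37 °C before luciferase-based ATP quantitation; potency is reported as AC50 from concentration-response curves.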

[7] = Cellular Toxicity (caspase-3) HUV-EC-C (AID 656)
Method in brief: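 Concentration-dependent caspase 3/7 induction was assessed in HUV-EC-C cells exposed for 16 hours. Data scaled between DMSO and tamoxifen (100 uM) controls.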

[8] = Cellular Toxicity (caspase-3) MRC-5 (AID 659)
Method in brief: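 Apoptosis readout in MRC-5 cells: luciferase light generated after caspase 3/7 cleaves a peptide-aminoluciferin substrate, measured post 16 hr compound incubation at 37 °C.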

[9] = Cellular Toxicity (caspase-3) Mesangial (AID 660); conditions: Potency: caspase-3 activation;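 also: combined caspase 3 and 7 activity read by Caspase-Glo luminescence; cells exposed to compound for 16 h before the caspase read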; also: potency is read from the fitted curve at half-maximal effect
Method in brief: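 Seed cells derived from normal human renal glomeruli, incubate 5 h, add compounds across concentrations and incubate 16 h at 37 °C. Caspase 3/7 activation is then quantified by luciferase light, with AC50 derived by Hill modeling.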

[10] = Cellular Toxicity (caspase-3) Hek293 (AID 664); conditions: HEK293 caspase-3 activation, DMSO = 0%, 100 µM tamoxifen = 100%; at 92.2 µM (top of the series);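 also: cells exposed to compound for 16 h at 37 °C before readout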
Method in brief: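 qHTS, HEK293 (human embryonic kidney), 16 h cpd exposure in complete medium. Caspase-3/7 activation = luminescence increase; normalized to DMSO/100 uM tamoxifen; Hill-fit AC50.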

[11] = Cellular Toxicity (caspase-3) NIH 3T3 (AID 666);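 also: caspase signal read after 16 h compound exposure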
Method in brief: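 Cells were plated at 1000 per well and incubated 5 hr at 37°C, then compound was added for 16 hr. Caspase-Glo 3/7 reagent followed for 20 min at room temperature before luminescence was read.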

[12] = Cell Viability - LYMP1-003 - Assay at 24 hr (AID 963); also: potency is read from the fitted curve at half-maximal effect
Method in brief: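 Cytotoxicity is scored as a concentration-dependent fall in ATP-linked luciferase signal in human lymphoblastoid LYMP1-003 cells treated 24 hr at 37 C in complete culture medium.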

[13] = Cell Viability - LYMP2-003 (AID 965);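 also: cells exposed to compounds for 24 h before reading; nearly all actives have a fitted effect of over 50% in size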; also: potency is read from the fitted curve at half-maximal effect
Method in brief: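 qHTS, human lymphoblastoid line, 2500 cells/well, complete medium. 24 h drug, 37 C. ATP-based luminescent readout; Hill-fit AC50.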

[14] = Cell Viability - LYMP2-015 (AID 971);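 also: cells exposed to compound for 24 h; nearly all actives have a fitted effect of over 55% in size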; also: potency is read from the fitted curve at half-maximal effect
Method in brief: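 Cells are seeded at 2500 per well and incubated 5 hr at 37 C. Compounds are added across a concentration series for 24 hr at 37 C. CellTiter-Glo is added, and luminescence is read after 30 min at room temperature.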

[15] = Cell Viability - LYMP2-016 (AID 984);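 also: cells exposed to compound for 24 hours at 37 °C; nearly all actives have a fitted effect of over 55% in size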; also: potency is read from the fitted curve at half-maximal effect
Method in brief: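 Concentration-dependent ATP depletion measured in LYMP2-016 lymphoblastoid cells, 24 h, 37 C; luciferase-based luminescent detection; Hill-equation AC50.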

[16] = Cell Viability - LYMP2-018 (AID 985);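 also: compound exposure lasted 24 hr at 37 °C; nearly all actives have a fitted effect of over 50% in size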; also: potency is read from the fitted curve at half-maximal effect
Method in brief: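 Seed 2500 lymphoblastoid cells per well, incubate 5 hr at 37 C, add compound and incubate 24 hr at 37 C, add CellTiter-Glo, wait 30 min at room temperature, then read luminescence.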

[17] = target: Tumor necrosis factor (Homo sapiens) (UniProt P01375); assay: qHTS assay to identify small molecules that stimulate Tumor Necrosis Factor-alpha (TNF-alpha) secretion (AID 651757; active = well fitted curve in the direction sought with a large enough effect in the signal ratio; the % refers to the signal ratio)
Method in brief: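 Human monocytic THP-1 cells are plated, treated with compound and held at 37 C for 17 hrs. Labeled anti-TNF-alpha antibody mixture is then added; after 3 hr at room temperature, TR-FRET signal reports secreted TNF-alpha.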

[18] = target: Peroxisome proliferator-activated receptor alpha (Homo sapiens) (UniProt Q07869); assay: qHTS assay for small molecule agonists of the peroxisome proliferator-activated receptor alpha (PPARalpha) signaling pathway (AID 651778); conditions: PathHunter PPARalpha complementation, chemiluminescence, 6 h; max response: active compounds read high
Method in brief: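 Cells plated at 2,000/well and held overnight at 37 C, 5% CO2, then compound added by pin tool for 6 hr; after PathHunter detection reagent and 60 min at room temperature, chemiluminescence from enzyme complementation was read.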

[19] = qHTS assay for cell viability of the p53RE-bla HCT-116 cell line (AID 743292); also: nearly all actives have a fitted effect of over 55% in size; also: potency is read from the fitted curve at half-maximal effect
Method in brief: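 ATP-based luminescent viability (CellTiter-Glo, 30 min RT) after 16 h compound treatment at 37 C of p53RE-bla HCT-116 cells, seeded at 4,000 cells/well and rested 5 h before dosing.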

[20] = Stat Signaling Pathway (AID 446; active = well fitted curve in either direction with a large enough effect, not every such curve was filed as active;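 also: ME-180 cervical cancer cells given 40 pM IL-6 alongside compound; SIE-controlled beta-lactamase reporter measured as 460/530 nm FRET emission ratio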)
Method in brief: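 Normalization used AC90 stimulation (300 pM IL-6) and AC90 inhibition (125 nM pan-JAK inhibitor at 40 pM IL-6). The underlying signal is SIE-driven beta-lactamase in ME-180 cells after 5 h IL-6 exposure with compound.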

Sequence of Tumor necrosis factor (Homo sapiens) (P01375 whole entry, looked up): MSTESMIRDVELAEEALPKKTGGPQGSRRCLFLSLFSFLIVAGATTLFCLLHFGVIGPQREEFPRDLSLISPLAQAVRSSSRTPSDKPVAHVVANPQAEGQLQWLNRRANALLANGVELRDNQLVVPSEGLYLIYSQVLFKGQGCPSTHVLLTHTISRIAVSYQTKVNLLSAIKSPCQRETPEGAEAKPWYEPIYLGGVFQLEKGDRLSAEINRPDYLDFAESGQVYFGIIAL
Sequence of Peroxisome proliferator-activated receptor alpha (Homo sapiens) (Q07869 whole entry, looked up): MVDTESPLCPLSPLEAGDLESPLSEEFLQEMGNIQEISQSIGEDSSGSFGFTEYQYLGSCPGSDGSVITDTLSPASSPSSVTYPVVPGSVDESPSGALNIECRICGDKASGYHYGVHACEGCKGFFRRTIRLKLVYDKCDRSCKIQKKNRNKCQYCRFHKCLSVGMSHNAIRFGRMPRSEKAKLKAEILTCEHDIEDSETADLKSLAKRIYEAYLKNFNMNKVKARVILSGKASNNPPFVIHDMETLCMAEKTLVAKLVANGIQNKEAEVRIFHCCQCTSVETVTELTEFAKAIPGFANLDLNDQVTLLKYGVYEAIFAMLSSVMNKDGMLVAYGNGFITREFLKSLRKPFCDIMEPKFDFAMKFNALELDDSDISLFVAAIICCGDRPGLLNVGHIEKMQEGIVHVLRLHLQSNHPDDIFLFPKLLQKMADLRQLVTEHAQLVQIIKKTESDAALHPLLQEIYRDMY

c1ccc2cc3c(cc2c1)-c1cccc2cccc-3c12
activity change, negative = cytotoxicity [1]: -2.25%
Potency [2]: inactive
Potency [3]: inactive
Potency [4]: inactive
Potency [5]: inactive
Potency [6]: inactive
outcome [7]: inactive
outcome [8]: inactive
Potency [9]: inactive
caspase-3 activation [10]: -1.28%
outcome [11]: inactive
Potency [12]: inactive
Potency [13]: inactive
Potency [14]: inactive
Potency [15]: inactive
Potency [16]: inactive
Potency [17]: inactive
max response [18]: 13.7% and 0.159%
Potency [19]: inactive

N#CSCSC#N
Potency [1]: 25.1 µM (active)
Potency [2]: 10 µM (active)
Potency [3]: 25.1 µM (active)
Potency [4]: 10 µM (active)
Potency [5]: 1 µM (active)
Potency [6]: 5.01 µM (active)
outcome [7]: inactive
Potency [9]: inactive
caspase-3 activation [10]: -10.2%
outcome [11]: inactive
Potency [12]: 25.1 µM (active)
Potency [13]: 10 µM (active)
Potency [14]: 5.01 µM (active)
Potency [15]: 7.94 µM (active)
Potency [16]: 7.94 µM (active)
Potency [17]: inactive
max response [18]: -10% and -5.06%

Clc1ccc(C(c2ccc(Cl)cc2)C(Cl)Cl)cc1
activity change, negative = cytotoxicity [1]: -102% (active)
Potency [2]: inactive
Potency [3]: inactive
Potency [5]: 31.6 µM (active)
activity change, negative = cytotoxicity [6]: -88.1% (active)
outcome [8]: inactive
Potency [9]: 31.6 µM (active)
caspase-3 activation [10]: 127% (active)
outcome [11]: inactive
Potency [13]: inactive
Potency [14]: inactive
Potency [15]: inactive
Potency [16]: inactive
Potency [17]: inactive
max response [18]: 16.9%

O=[N+]([O-])c1cc(C(F)(F)F)cc([N+](=O)[O-])c1Cl
activity change, negative = cytotoxicity [2]: -150% (active)
Potency [3]: inactive
Potency [6]: inactive
outcome [7]: inactive
outcome [8]: inactive
Potency [9]: inactive
caspase-3 activation [10]: -11.2%
outcome [11]: inactive
Potency [12]: inactive
Potency [14]: 31.6 µM (active)
Potency [15]: 31.6 µM (active)
Potency [16]: 31.6 µM (active)
Potency [17]: inactive
max response [18]: -4.28%
Potency [19]: inactive

C#CCO
activity change, negative = cytotoxicity [1]: -2.19%
Potency [2]: inactive
Potency [3]: inactive
Potency [4]: inactive
Potency [5]: inactive
Potency [6]: inactive
outcome [7]: inactive
outcome [8]: inactive
Potency [9]: inactive
caspase-3 activation [10]: 1.98%
outcome [11]: inactive
Potency [12]: inactive
Potency [13]: inactive
Potency [14]: inactive
Potency [15]: inactive
Potency [16]: inactive
Potency [17]: inactive
max response [18]: -1.68%
Potency [19]: inactive

C[C@@H]1CC[C@@]2(OC1)O[C@H]1[C@@H](O)[C@H]3[C@@H]4CC[C@H]5C[C@@H](O[C@@H]6O[C@H](CO)[C@H](O[C@@H]7O[C@H](CO)[C@@H](O)[C@H](O[C@@H]8OC[C@@H](O)[C@H](O)[C@H]8O)[C@H]7O[C@@H]7O[C@H](CO)[C@@H](O)[C@H](O[C@@H]8O[C@H](CO)[C@@H](O)[C@H](O)[C@H]8O)[C@H]7O)[C@H](O)[C@H]6O)[C@H](O)C[C@]5(C)[C@H]4CC[C@]3(C)[C@H]1[C@@H]2C
Potency [1]: 31.6 µM (active)
Potency [2]: 31.6 µM (active)
Potency [3]: 25.1 µM (active)
Potency [4]: 20 µM (active)
Potency [5]: 15.8 µM (active)
Potency [6]: 7.94 µM (active)
outcome [7]: inactive
outcome [8]: inactive
Potency [9]: inactive
caspase-3 activation [10]: -8.63%
outcome [11]: inactive
Potency [12]: 7.94 µM (active)
Potency [13]: 20 µM (active)
Potency [14]: 15.8 µM (active)
Potency [15]: 25.1 µM (active)
Potency [16]: 25.1 µM (active)
Potency [17]: inactive
max response [18]: -5.72%
Potency [19]: 35.5 µM (active)

Cc1c(N=Cc2c(O)n(CCc3ccc(F)cc3)c(=O)[nH]c2=O)c(=O)n(-c2ccccc2)n1C
outcome [20]: inactive

CC(C)C[C@H](NC(=O)[C@@H]1CCCN1C(=O)[C@@H](N)Cc1ccc(O)cc1)C(=O)NCC(N)=O (H-YPLG-NH2)
outcome [20]: inactive

C[C@@H]1O[C@@H](O[C@H]2C[C@@H](O)[C@]3(CO)[C@@H]4[C@@H](O)C[C@]5(C)[C@H]([C@@H]6COC(=O)C6)CC[C@@]5(O)[C@H]4CC[C@@]3(O)C2)[C@H](O)[C@H](O)[C@@H]1O
outcome [20]: inactive

OC(Cc1ccccc1)(c1ccccc1)C1CN2CCC1CC2 (stereo unspecified)
outcome [20]: inactive

CN1CCC(OC(=O)C2c3ccccc3Oc3ccccc32)CC1
outcome [20]: inactive

Oc1cc2c(cc1O)[C@H]1c3ccccc3CN[C@@H]1CC2
outcome [20]: inactive

CCOc1ccc(-n2c(O)c(C=Nc3ccc(N(CC)CC)cc3)c(=O)[nH]c2=O)cc1
outcome [20]: inactive
